# Several values for one entry are separate records, joined by “and”; a condition that tells them apart may be missing. Equal entries are not always repeated. Inconclusive results are not listed. More than one record can exist for a structure, and the calls need not agree. Activity calls are given as the source filed them. Rule for the calls, unless noted: active = hit-call score of the fitted dose curve at least 0.9, where 1 is the maximum; inactive = score below 0.9.
# Assays:
# [1] = read-out: Monocyte Chemoattractant Protein-1 (MCP1), CCL2 (gene 6347); test: BSK_LPS_MCP1: BioMAP Diversity Plus: LPS Assay for Monocyte Chemoattractant Protein-1 (MCP1) Biomarker Activity (AID 2283081); details: primary human HUVEC with PBMC; actives raise or lower the signal
# Procedure, shortened: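 Human umbilical vein endothelial cells co-cultured with PBMC, LPS-stimulated; secreted MCP-1 measured by ELISA 24 h after compound addition. Bidirectional curve fitting against DMSO baseline; SRB total-protein staining in parallel cultures for cytotoxicity.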
# [2] = BSK_LPS_PGE2: BioMAP Diversity Plus: LPS Assay for Prostaglandin E2 (PGE2) Biomarker Activity (AID 2283082); details: primary human HUVEC with PBMC; actives raise or lower the signal;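 for AC50: secreted prostaglandin E2 measured by ELISA in LPS-stimulated co-culture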
# Procedure, shortened: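 Endpoint derived from bidirectional curve fitting versus DMSO of ELISA-measured PGE2 in LPS-stimulated human primary vascular co-culture (HUVEC with PBMC) harvested at 24 h.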
# [3] = read-out: Macrophage colony-stimulating factor (MCSF), CSF1 (gene 1435); test: BSK_LPS_MCSF: BioMAP Diversity Plus: LPS Assay for Macrophage colony-stimulating factor (MCSF) Biomarker Activity (AID 2283083); details: primary human HUVEC with PBMC; actives raise or lower the signal
# Procedure, shortened: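 HUVEC–PBMC co-culture, M-CSF measured by ELISA 24 h after chemical dosing. Fitted in both directions relative to DMSO as negative control; overt cytotoxicity assessed by SRB total-protein staining in parallel cultures.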
# [4] = read-out: Tissue Factor, F3 (gene 2152); test: BSK_LPS_TissueFactor: BioMAP Diversity Plus: LPS Assay for Tissue Factor Biomarker Activity (AID 2283084); details: primary human HUVEC with PBMC; actives raise or lower the signal
# Procedure, shortened: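 Human umbilical vein endothelial cells co-cultured with PBMC were dosed with compound. Cell-surface CD142 was measured by ELISA 24 h later. Activity was fitted bidirectionally against DMSO, with SRB total-protein staining in parallel cultures for cytotoxicity.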
# [5] = read-out: Vascular cell adhesion molecule 1 (VCAM1), VCAM1 (gene 7412); test: BSK_LPS_VCAM1: BioMAP Diversity Plus: LPS Assay for Vascular cell adhesion molecule 1 (VCAM1) Biomarker Activity (AID 2283086); details: primary human HUVEC with PBMC; actives raise or lower the signal
# Procedure, shortened: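 Primary human vascular co-culture (umbilical vein endothelium plus PBMC) stimulated with LPS received chemical; 24 h later VCAM-1 was read by ELISA. Overt cytotoxicity was assessed by sulforhodamine B staining of parallel cultures at the same time point.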
# [6] = read-out: CD38, CD38 (gene 952); test: BSK_SAg_CD38: BioMAP Diversity Plus: SAg Assay for CD38 Biomarker Activity (AID 2283087); details: primary human HUVEC with PBMC; actives raise or lower the signal
# Procedure, shortened: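 Fluorescence ELISA of cell-surface CD38 served as the read-out, with either increase or decrease fitted against DMSO controls. Cells were a human umbilical vein endothelium plus PBMC co-culture under SEB/TSST-1 stimulation, measured 24 h after dosing.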
# [7] = read-out: CD40, CD40 (gene 958); test: BSK_SAg_CD40: BioMAP Diversity Plus: SAg Assay for CD40 Biomarker Activity (AID 2283088); details: primary human HUVEC with PBMC; actives raise or lower the signal
# Procedure, shortened: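 HUVEC plus PBMC co-culture, superantigen-activated, with CD40 read by ELISA 24 h after dosing. Curves fitted in both directions against DMSO. Overt cytotoxicity checked by parallel SRB total-protein staining.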
# [8] = read-out: CD69, CD69 (gene 969); test: BSK_SAg_CD69: BioMAP Diversity Plus: SAg Assay for CD69 Biomarker Activity (AID 2283089); details: primary human HUVEC with PBMC; actives raise or lower the signal
# Procedure, shortened: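 Values derive from bidirectional fitting relative to DMSO vehicle. Cells: umbilical vein endothelium plus peripheral blood mononuclear cells, treated 24 h before fluorescent ELISA for CD69.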
# [9] = read-out: Monocyte Chemoattractant Protein-1 (MCP1), CCL2 (gene 6347); test: BSK_SAg_MCP1: BioMAP Diversity Plus: SAg Assay for Monocyte Chemoattractant Protein-1 (MCP1) Biomarker Activity (AID 2283090); details: primary human HUVEC with PBMC; actives raise or lower the signal
# Procedure, shortened: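 MCP-1 levels in the endothelial–PBMC SAg co-culture were quantified by ELISA at 24 h post-dosing; both increases and decreases versus DMSO scored. Cytotoxicity monitored by SRB total protein in parallel cultures.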
# [10] = read-out: E-selectin (Homo sapiens) (UniProt P16581); test: BSK_SAg_Eselectin: BioMAP Diversity Plus: SAg Assay for Eselectin Biomarker Activity (AID 2283091); details: primary human HUVEC with PBMC; actives raise or lower the signal
# Procedure, shortened: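 Human umbilical vein endothelial cells co-cultured with peripheral blood mononuclear cells, SAg system. E-selectin is measured by ELISA 24 h after dosing and fitted bidirectionally against DMSO. Cytotoxicity is checked by SRB staining of parallel cultures.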
# [11] = read-out: Monokine induced gamma interferon (MIG), CXCL9 (gene 4283); test: BSK_SAg_MIG: BioMAP Diversity Plus: SAg Assay for Monokine induced gamma interferon (MIG) Biomarker Activity (AID 2283092); details: primary human HUVEC with PBMC; actives raise or lower the signal
# Procedure, shortened: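 Values reflect bidirectional fitting of ELISA-measured MIG against DMSO vehicle, taken 24 h after dosing of a co-culture of human umbilical vein endothelial cells and peripheral blood mononuclear cells.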
# [12] = BSK_SAg_PBMCCytotoxicity: PBMC Cytotoxicity Assessment in the BioMAP Diversity Plus: SAg Assay (AID 2283093); details: primary human HUVEC with PBMC;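 note: PBMC viability measured as Alamar Blue reduction fluorescence at 546/580 nm; fitted both ways against DMSO so a hit may be loss or gain of signal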
# Procedure, shortened: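 HUVEC/PBMC co-culture; PBMC exposed to chemical 1 h before SEB and TSST-1 activation (20 ng/mL each), incubated 90 h, then Alamar Blue 6 h, fluorescence 546/580 nm. Bidirectional fit versus DMSO baseline.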
# [13] = read-out: Interleukin-8 (IL8), CXCL8 (gene 3576); test: BSK_SAg_IL8: BioMAP Diversity Plus: SAg Assay for Interleukin-8 (IL8) Biomarker Activity (AID 2283094); details: primary human HUVEC with PBMC; actives raise or lower the signal
# Procedure, shortened: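 In this co-culture of human umbilical vein endothelium with peripheral blood mononuclear cells, IL-8 is assayed by ELISA at 24 h. DMSO serves as baseline for bidirectional curve fitting.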
# [14] = BSK_SAg_Proliferation: Cell Proliferation Assessment in the BioMAP Diversity Plus: SAg Assay (AID 2283095); details: primary human HUVEC with PBMC;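 note: relative cell number as total protein by SRB absorbance in sub-confluent culture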
# Procedure, shortened: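 Readout is SRB-stained protein (560 nm) in a primary human HUVEC and PBMC co-culture; sub-confluent cultures are read at 96 h. Activity is fitted bidirectionally using DMSO as baseline.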
# [15] = BSK_SAg_SRB: Viability Assessment in the BioMAP Diversity Plus: SAg Assay (AID 2283096); details: primary human HUVEC with PBMC;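 note: cells read one day after compound addition; hits may be either gain or loss of signal compared with DMSO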
# Procedure, shortened: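 Human umbilical vein endothelial cells co-cultured with PBMC, read 24 h after compound dosing. Total protein measured by sulforhodamine B staining (0.1% SRB after 10% TCA fixation, absorbance 560 nm); bidirectional fit versus DMSO baseline.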
# [16] = read-out: Tumor necrosis factor (Homo sapiens) (UniProt P01375); test: BSK_LPS_TNFa: BioMAP Diversity Plus: LPS Assay for Tumour Necrosis Factor alpha (TNFa) Biomarker Activity (AID 2283085); details: primary human HUVEC with PBMC; actives raise or lower the signal
# Procedure, shortened: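 Primary human vascular co-culture of HUVEC and PBMC; TNFa ELISA 24 h after treatment, analysed as increase or decrease relative to DMSO control.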
# [17] = target: human CYP19A1, CYP19A1 (gene 1588) (UniProt P11511); test: NVS_ADME_hCYP19A1: NovaScreen (NVS) CYP450-related Enzyme Activity (ADME) Assay for human CYP19A1 (AID 2283098; active = hit-call score of the fitted dose curve at least 0.9, where 1 is the maximum)
# Procedure, shortened: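 Recombinant enzyme in a cell-free format, read 0.5 h after dosing by fluorescence from a fluorogenic substrate. Loss of signal was fitted against acetonitrile as baseline. Primary screen in duplicate at 10 uM, actives then tested in concentration series.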
# [18] = target: human CYP1A1, CYP1A1 (gene 1543) (UniProt P04798); test: NVS_ADME_hCYP1A1: NovaScreen (NVS) CYP450-related Enzyme Activity (ADME) Assay for human CYP1A1 (AID 2283100; active = hit-call score of the fitted dose curve at least 0.9, where 1 is the maximum)
# Procedure, shortened: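 Recombinant CYP1A1 with a fluorogenic substrate, cell-free, read 1 h after dosing; acetonitrile as negative control. Single-concentration screen at 10 uM in duplicate, then concentration-response up to 20 uM for chemicals meeting ~30% inhibition threshold.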
# Sequence of Tumor necrosis factor (Homo sapiens) (P01375 whole entry, looked up): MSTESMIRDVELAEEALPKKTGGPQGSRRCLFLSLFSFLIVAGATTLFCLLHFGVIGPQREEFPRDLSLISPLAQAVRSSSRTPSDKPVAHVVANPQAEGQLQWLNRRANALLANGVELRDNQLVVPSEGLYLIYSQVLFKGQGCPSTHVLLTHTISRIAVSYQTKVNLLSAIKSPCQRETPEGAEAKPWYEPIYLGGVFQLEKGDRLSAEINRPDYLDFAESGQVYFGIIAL
# Sequence of E-selectin (Homo sapiens) (P16581 whole entry, looked up): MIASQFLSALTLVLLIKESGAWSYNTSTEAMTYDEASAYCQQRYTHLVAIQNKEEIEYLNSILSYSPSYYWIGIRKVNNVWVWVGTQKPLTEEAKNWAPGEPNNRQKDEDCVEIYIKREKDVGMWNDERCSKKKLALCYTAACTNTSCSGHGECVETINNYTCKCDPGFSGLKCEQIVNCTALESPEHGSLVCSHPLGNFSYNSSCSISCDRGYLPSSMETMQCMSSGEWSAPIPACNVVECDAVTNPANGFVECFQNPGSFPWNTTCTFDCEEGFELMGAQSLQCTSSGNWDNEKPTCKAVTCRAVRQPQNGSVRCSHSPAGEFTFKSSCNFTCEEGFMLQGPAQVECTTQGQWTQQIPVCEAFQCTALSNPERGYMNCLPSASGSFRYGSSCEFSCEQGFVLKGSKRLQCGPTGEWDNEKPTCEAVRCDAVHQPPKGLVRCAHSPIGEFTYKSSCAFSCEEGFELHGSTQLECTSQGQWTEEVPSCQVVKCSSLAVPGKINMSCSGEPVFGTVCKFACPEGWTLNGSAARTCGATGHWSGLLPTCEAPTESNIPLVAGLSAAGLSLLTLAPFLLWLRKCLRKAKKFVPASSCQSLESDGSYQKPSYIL
# Sequence of human CYP19A1, CYP19A1 (gene 1588) (P11511 whole entry, looked up): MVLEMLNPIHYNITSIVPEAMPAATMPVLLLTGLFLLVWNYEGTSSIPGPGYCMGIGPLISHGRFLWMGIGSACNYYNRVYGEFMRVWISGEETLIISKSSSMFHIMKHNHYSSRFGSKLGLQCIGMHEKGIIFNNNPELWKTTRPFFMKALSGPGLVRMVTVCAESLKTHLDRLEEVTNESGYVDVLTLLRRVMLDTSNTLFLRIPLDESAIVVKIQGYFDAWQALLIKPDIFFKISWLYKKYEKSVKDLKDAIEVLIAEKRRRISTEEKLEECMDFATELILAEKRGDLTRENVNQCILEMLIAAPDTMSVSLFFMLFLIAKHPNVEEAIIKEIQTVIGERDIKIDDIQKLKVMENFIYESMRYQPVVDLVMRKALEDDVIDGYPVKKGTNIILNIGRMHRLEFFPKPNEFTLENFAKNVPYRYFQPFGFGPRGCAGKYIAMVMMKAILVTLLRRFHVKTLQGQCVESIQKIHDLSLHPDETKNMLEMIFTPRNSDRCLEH
# Sequence of human CYP1A1, CYP1A1 (gene 1543) (P04798 whole entry, looked up): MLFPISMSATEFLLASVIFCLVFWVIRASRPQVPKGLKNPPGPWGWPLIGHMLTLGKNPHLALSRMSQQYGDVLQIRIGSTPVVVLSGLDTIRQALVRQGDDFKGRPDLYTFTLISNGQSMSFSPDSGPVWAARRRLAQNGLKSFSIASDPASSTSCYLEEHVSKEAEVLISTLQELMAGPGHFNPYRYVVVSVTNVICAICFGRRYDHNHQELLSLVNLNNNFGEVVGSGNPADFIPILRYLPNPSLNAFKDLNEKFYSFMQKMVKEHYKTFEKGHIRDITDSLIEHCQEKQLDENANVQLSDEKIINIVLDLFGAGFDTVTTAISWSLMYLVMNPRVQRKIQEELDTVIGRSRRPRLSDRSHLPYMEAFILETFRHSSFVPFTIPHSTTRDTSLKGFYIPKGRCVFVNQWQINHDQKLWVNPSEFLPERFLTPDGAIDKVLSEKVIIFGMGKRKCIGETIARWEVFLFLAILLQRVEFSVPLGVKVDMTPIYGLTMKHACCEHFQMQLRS
structure (smiles),measurement,setting,value
C[C@@H]1C[C@H]2[C@@H]3CCC4=CC(=O)C=C[C@]4(C)[C@@]3(F)[C@@H](O)C[C@]2(C)[C@@]1(O)C(=O)COP(=O)(O)O,outcome,[1],inactive
same,AC50,[2],9.37 µM (active) and 3.63 µM (active)
same,outcome,[2],inactive
same,outcome,[3],inactive
same,outcome,[4],inactive
same,outcome,[5],inactive
same,outcome,[6],inactive
same,AC50,[7],2.65 µM (active)
same,outcome,[7],inactive
same,outcome,[8],inactive
same,outcome,[9],inactive
same,AC50,[10],2.96 µM (active) and 1.73 µM (active) and 1.25 µM (active)
same,outcome,[11],inactive
same,outcome,[12],inactive
same,AC50,[13],6.07 µM (active)
same,outcome,[13],inactive
same,outcome,[14],inactive
same,outcome,[15],inactive
CC(C)CCCCCCOC(=O)CCCCC(=O)OCCCCCCC(C)C,outcome,[1],inactive
same,outcome,[2],inactive
same,outcome,[3],inactive
same,outcome,[4],inactive
same,outcome,[16],inactive
same,outcome,[5],inactive
same,outcome,[6],inactive
same,outcome,[7],inactive
same,outcome,[8],inactive
same,outcome,[9],inactive
same,outcome,[10],inactive
same,outcome,[12],inactive
same,outcome,[13],inactive
same,outcome,[14],inactive
same,outcome,[15],inactive
COCC(C)OCC(C)O (stereo unspecified),outcome,[1],inactive
same,outcome,[2],inactive
same,outcome,[3],inactive
same,outcome,[4],inactive
same,outcome,[16],inactive
same,outcome,[5],inactive
same,outcome,[6],inactive
same,outcome,[7],inactive
same,outcome,[8],inactive
same,outcome,[9],inactive
same,outcome,[10],inactive
same,outcome,[12],inactive
same,outcome,[13],inactive
same,outcome,[14],inactive
same,outcome,[15],inactive
same,outcome,[17],inactive
O=C(OCCOCCOC(=O)c1ccccc1)c1ccccc1,outcome,[1],inactive
same,outcome,[2],inactive
same,outcome,[3],inactive
same,outcome,[4],inactive
same,AC50,[16],3.97 µM (active)
same,outcome,[5],inactive
same,outcome,[6],inactive
same,outcome,[7],inactive
same,outcome,[8],inactive
same,outcome,[9],inactive
same,outcome,[10],inactive
same,outcome,[12],inactive
same,outcome,[13],inactive
same,outcome,[14],inactive
same,outcome,[15],inactive
same,outcome,[18],inactive
Cc1cc(C)c(O)c(C)c1,outcome,[1],inactive
same,AC50,[2],2.97 µM (active)
same,outcome,[3],inactive
same,outcome,[4],inactive
same,outcome,[5],inactive
same,outcome,[6],inactive
same,outcome,[7],inactive
same,outcome,[8],inactive
same,outcome,[9],inactive
same,outcome,[10],inactive
same,outcome,[11],inactive
same,outcome,[12],inactive
same,outcome,[13],inactive
same,outcome,[14],inactive
same,outcome,[15],inactive
CCCCCCC(=O)O,outcome,[1],inactive
same,outcome,[2],inactive
same,outcome,[3],inactive
same,outcome,[4],inactive
same,outcome,[16],inactive
same,outcome,[5],inactive
same,outcome,[6],inactive
same,outcome,[7],inactive
same,outcome,[8],inactive
same,outcome,[9],inactive
same,outcome,[10],inactive
same,outcome,[11],inactive
same,outcome,[12],inactive
same,outcome,[13],inactive
same,outcome,[14],inactive
same,outcome,[15],inactive
